Source: PubChem BioAssay
Rows were chosen to be rich in hits. Some 8.7% of all compounds tested hit in one or more screens of this group.
Vaccinia Venus: inhibitors of vaccinia virus (Venus reporter) | Vaccinia virus Venus reporter expression, fluorescence | Potency, µM (series often up to 36.5 µM), for the others: top-dose activity change, negative = inhibition, usual class: inhibitors | 330,000 compounds, 0.46% hits; calls by dose curve; tested in A549 cells; note: nearly all actives have a fitted effect of over 30% in size
Pf growth 48h: P. falciparum growth inhibition at 48 hours (one generation) | P. falciparum luciferase growth in erythrocytes, 48 h | Potency, µM (series often up to 28.7 µM), for inactives: at the highest dose activity change, negative = inhibition, usual class: inhibitors | 310,000 compounds, 5.9% hits
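Read-out is firefly luciferase luminescence from an integrated reporter in P. falciparum, so falling signal marks reduced parasite growth. Infected erythrocytes were at 2% hematocrit and 0.1% parasitemia (final) in Albumax-supplemented RPMI 1640.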
Pf growth 96h: P. falciparum growth inhibition at 96 hour, primary screen for plastid delayed-death inhibitors; P. falciparum luciferase reporter growth, 96 h; Potency, µM (top dose mostly 28.7 µM), inactives show top-dose activity change, negative = inhibition, actives largely listed as inhibitors; 320,000 compounds, 6.9% hits
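Erythrocytes infected with luciferase-expressing P. falciparum were dispensed at 2% hematocrit and 0.05% parasitemia (final), then incubated with compounds 96 hours at 37 C in 5% CO2. Luminescence after detection reagent addition reported growth.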
AMA1 RON2 block: AMA1-RON2 (P. falciparum) interaction inhibition. 360,000 compounds, 0.2% hits. AlphaScreen AMA1-biotinylated RON2 peptide binding. Potency, µM (highest dose often 58.2 µM), inactives show at the top dose activity change, negative = inhibition, most hits filed as inhibitors;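 note: 0% = vehicle wells and -100% = peptide control; nearly all actives have a fitted effect of over 45% in size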
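AMA1 (3D7) with his tag at 25 nM final met compounds first, then biotinylated RON2 peptide at 25 nM; detection used donor plus acceptor beads, 10 µg/mL apiece, read by AlphaScreen after 30 min at room temperature.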
Vaccinia mCherry: vaccinia inhibition (mCherry reporter); AID 720579; Vaccinia virus mCherry reporter infection, fluorescence; 310,000 compounds, 0.63% hits; Potency, µM (doses to about 36.5 µM), without a hit: at the highest dose activity change, negative = inhibition, most hits filed as inhibitors; calls by dose curve; tested in A549 cells; note: nearly all actives have a fitted effect of over 35% in size
Starred values were filed as active, the others as inactive; i = inactive; ? = inconclusive; . = not tested or not shown; ! = repeats disagree; [ ] = remark or other dose. Unless noted, calls come from the whole dose curve; as a rule, active = well fitted curve in the direction sought with a large enough effect; inconclusive = small, poorly fitted or top-dose-only effect, or another doubt; inactive = no such curve, though single readings can be large; an effect the other way counts as inactive or inconclusive. Unless noted, % is set by controls: 0 for no effect and ±100 for the full control effect; potency is the fitted concentration of half-maximal effect.

SMILES	Vaccinia Venus	Pf growth 48h	Pf growth 96h	AMA1 RON2 block	Vaccinia mCherry
CCN(CC)CCCN1C(=O)C(=O)/C(=C(/O)c2ccc(C)cc2)C1c1ccccn1 (centres undefined)	-6%	6%	3.3µM*	21%	-14%
Cc1c(Cl)c([N+](=O)[O-])nn1CC(=O)NCc1ccco1	-18%	12%	1.5µM*	7%	.
COc1ccc(C2N(C(=O)CN3CCCC3)CCCN2S(=O)(=O)c2ccccc2)cc1 (centres undefined)	0%	5.2µM*	?	18%	i
COC(=O)[C@@]1(Cc2ccccc2)[C@H]2c3cc(C(=O)N4CCCC4)n(CCSCCO)c3C[C@H]2CN1C(=O)c1ccccc1	.	1.7µM*	2.3µM*	.	.
COc1ccc(CN2CCOc3ccc(C(O)c4cccnc4)cc3C2)cc1O (centres undefined)	-7%	.	.	.	-13%
COc1ncc(-c2c(-c3ccccc3OC)sc3ccccc23)cn1	-1%	.	.	-14%	14%
Oc1ccccc1C1Nc2cccc3cccc(c23)N1	-6%	13µM*	-7%	-4%	-11%
CCOC(=O)c1[nH]c(CSc2nnnn2-c2ccccc2C)c(C(=O)OCC)c1C	-10%	10µM*	?	40%	-25%
COC(=O)C1(CC2CC(c3cccc(Br)c3)=NO2)CCN(C(=O)OC(C)(C)C)CC1 (centres undefined)	-10%	?	0%	-1%	5%
COc1cc(-c2nc(C)cnc2C)cc2c1OCCN(C(=O)Cc1cc(OC)c(OC)c(OC)c1)C2	10%	.	.	.	-9%
COc1cc(=O)n2c(c1C(=O)N(C)Cc1ccsc1)CCN(Cc1c(C)nn(C)c1Cl)CC2	-2%	.	.	.	-9%
CCOc1cc(/C=N/Nc2nnc(C)n2N)ccc1OC(C)=O	?	-3%	?	33%	28µM*
CCOC(=O)C(=NC(C)(C)C)NNc1cc(Cl)ccc1Cl	-7%	?	9.3µM*	-2%[2.32 µM]	-15%
COc1ccc(OCC(=O)Nc2ccccc2N2CCN(C)CC2)cc1	-3%	-11%	-3%	0%	-4%
COc1ccc2[nH]cc(/C=C/c3cc[n+](C)cc3)c2c1	.	1µM*	0.47µM*	0%	.
O=C(CC(Nc1ccccc1)c1ccc(F)cc1)c1ccccc1 (centres undefined)	-8%	10%	2.6µM*	-10%	-17%
O=C(O)c1ccc(S(=O)(=O)NCc2ccc3c(c2)OCO3)cc1	.	6%	29%	-8%	.
O=C(Nc1cccc(Cl)c1)c1c(NC(=O)C(F)(F)F)sc2c1CCCC2	?	.	.	.	13µM*
Cc1ccc(NC(=O)C2CCCN(S(=O)(=O)c3cccc4nonc34)C2)cc1 (centres undefined)	-1%	21%	2.6µM*	10%	-10%
COc1ccc(S(=O)(=O)N2CCOC23CCN(S(=O)(=O)c2ccc(C)cc2)CC3)cc1	-3%	15µM*	?	-15%	-4%
Cc1nc2ccccn2c1C(=O)N/N=C/c1ccc([N+](=O)[O-])cc1	-3%	12%	11%	-6%	-10%
CCOC(=O)c1c(C)[nH]c(C)c1S(=O)(=O)N1CCCC(C(=O)N2CCN(c3ccccc3F)CC2)C1 (centres undefined)	-7%	.	.	.	-11%
O=C(c1ccc([N+](=O)[O-])o1)N1CCN(c2nc3ccc(F)cc3s2)CC1	-13%	2.3µM*	1.2µM*	-19%	i
COc1ccc(NC(=O)COc2ccc(/C=C/c3cc[n+](C)cc3)cc2OC)cc1	-2%	1.9µM*	-2%	0%	-8%
CC(=O)Oc1ccc(Cl)cc1/C=C/c1ccc2ccccc2n1	?	2.6µM*	?	1%	-13%
SMILES	Vaccinia Venus	Pf growth 48h	Pf growth 96h	AMA1 RON2 block	Vaccinia mCherry
O=C(O)CSc1cc(NS(=O)(=O)c2ccc(Cl)cc2)c2ccccc2c1O	?	?	?	-22%	14µM*
O=C(COC(=O)c1cc(-c2ccccc2)nc2c(Cl)cccc12)c1ccc(F)cc1	-8%	.	.	.	-16%
Cc1cccc(C)c1-n1ncc(C(=O)Nc2ccc3c(c2)OCCO3)c1C1CCN(C(=O)OC(C)(C)C)CC1	-2%	.	.	.	0%
COC(=O)c1ccccc1NC(=O)Cn1c(=O)n(CCC(=O)NCc2ccc3c(c2)OCO3)c(=O)c2ccccc21	-6%	.	.	.	-15%
CN(C)CCN(C(=O)c1ccc2c(c1)CCCC2)c1nc2c(F)cccc2s1	-3%	7%	-25%	-20%	i
O=C1CSC(=S)N1c1ccc(F)c(Cl)c1	.	?	12µM*	69%	.
CC[n+]1c(-c2ccccc2)c2cc(N)ccc2c2ccc(N)cc21	258%	0.048µM*	0.003µM*!	-12%	81%
COc1ccc(Cn2cc(S(=O)(=O)c3ccc(C)cc3)c(=O)c3cc(F)ccc32)cc1	-4%	.	.	.	-1%
COc1cc(OC)c2ccc(=O)oc2c1C(CC(=O)N1CCCC1)c1ccc(N(C)C)cc1 (centres undefined)	-7%	?	?	-15%	-22%
CN(CCO)c1cc(N2CCCCC2)c2nonc2c1[N+](=O)[O-]	-23%	-4%	?	1.8µM*	-10%
CC(C)n1c(C(O)c2ccc3c(c2)OCO3)nc2ccccc21 (centres undefined)	-11%	9.3µM*	-10%	10%	-21%
Cc1cc(C)cc(NC(=O)C(OC(=O)c2ccc(NC(=O)CC#N)cc2)c2ccccc2)c1 (centres undefined)	5%	10µM*	10µM*	10%	-1%
CCOc1ccc(NC(=O)c2oc3ccccc3c2NC(=O)C(C)(C)C)cc1	-19%	.	.	.	-10%
O=C(Nc1ccccc1)Nc1ccc2snnc2c1	-19%	?	3.3µM*	3%	-2%
COc1ccccc1CN1C[C@@H]2C[C@@H](C3=Cc4cccc(OC)c4OC3)N3CCC[C@@]23C1=O	-11%	4.7µM*	15%	-3%	-16%
COc1ccc(C2C(C(=O)c3ccccc3)=C(C)Nc3nc4ccccc4n32)cc1OC (centres undefined)	-26%	-21%	3.3µM*	-2%	-27%
Cc1cccc(NC(=S)/N=C(\N)Nc2nc(C)c3ccc(C)cc3n2)c1	?	13µM*	?	83%	?
CN(C)CCNc1nc2sc3c(c2c(=O)n1CCc1ccccc1)CCCCC3	.	2.1µM*	2.3µM*	-29%	.
O=C(NNc1ccccc1F)c1cccs1	-4%	.	.	.	-15%
COc1cc(C(=S)N2CCCC2)ccc1OS(=O)(=O)c1ccc(NC(C)=O)cc1	.	2.1µM*	126%	-4%	.
CCOC(=O)Cn1c(=O)n(C2CCCCC2)c2nc(-c3ccc(OCC)cc3)nc(C(N)=O)c21	-10%	.	.	.	-6%
CCOC(=O)c1c(NC(C)=O)sc2c(OCCN(CC)CC)c(Br)ccc12	.	?	89%	-3%	.
